Rows were chosen to be rich in hits. Some 27% of all compounds tested hit in one or more screens of this group.
CYP2C19 act: increases human CYP2C19 enzyme activity; 96,000 tested, under 10 active; recombinant CYP2C19, luciferin-H EGE luminescence; stronger effect = higher value; 0 = fully inhibited enzyme, 1 = untreated enzyme; activation factor at 5 µM; P33261;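 active = activation factor of at least 2 at 5 µM in the primary screen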
CYP2C19 inhib: inhibitors of human CYP2C19 | P33261 | CYP2C19 Supersomes, luciferin-H EGE luminescence, 30 min | inhibition, % at 5 µM | 96,000 compounds, 21% hits | AID 778;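 active = CYP2C19 inhibition above a set limit at 5 µM in the primary screen, cut at about 50% in these data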
CYP2C9 inhib: inhibitors of human CYP2C9; P11712; CYP2C9 Supersomes, luciferin-H conversion, luminescence; inhibition, % at 5 µM; 96,000 compounds, 20% hits; AID 777;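 active = blocking of liver enzyme CYP2C9 beyond about 50% at 5 µM, limit read from the data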
EphB4 ephrin blk: blocks human EphB4 binding to ephrin-B2; EphB4 LBD / TNYL-RAW-Alexa532 peptide, fluorescence polarization; AID 720; 97,000 compounds, 0.15% hits; inhibition, % at 7 µM; P54760;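 active = inhibition above the screen-wide mean inhibition plus 3 SD, cut at about 15% in these data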
CYP2C9 activ: activators of human CYP2C9; AID 1024; P11712; recombinant CYP2C9, luciferin-H conversion, luminescence; stronger effect = higher value; factor 1 = untreated enzyme, 0 = blocked; activation factor at 5 µM; 96,000 compounds, 1.4% hits;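 active = activation factor of 2 or more for CYP2C9 at a 5 µM dose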
Each line names hits and unclear results; the compound was inactive in the other large screens.

COc1ccc(NC(=O)CCOc2ccccc2)c(OC)c1	CYP2C19 inhib 73
COc1ccc(-c2nc(-c3ccccc3)nc(Cl)c2C#N)cc1	none
Cc1cccc(C)c1OCc1nnc(SCC(=O)NCCc2ccccc2)o1	none (no result: CYP2C19 act, CYP2C19 inhib, CYP2C9 inhib, CYP2C9 activ)
COC(=O)Cn1nc(-c2ccc(C)c(S(=O)(=O)N(C)C)c2)c2ccccc2c1=O	CYP2C9 inhib 59.0
COc1ccc(NC(=O)C2CCN(S(=O)(=O)c3c(C)noc3C)CC2)cc1Cl	CYP2C19 inhib 78, CYP2C9 inhib 68
OCCN(Cc1ccccc1)CC1CCCCC1	none
c1ccc(Cc2nnc3sc(-c4ccncc4)nn23)cc1	CYP2C19 inhib 96, CYP2C9 inhib 52
CCCCC(=O)NCCc1ccc(OC)cc1	CYP2C19 inhib 57.4
CCOC(=O)N1CCN(S(=O)(=O)c2ccc(C(=O)Nc3sc4c(c3C#N)CCC4)cc2)CC1	CYP2C9 inhib 75
CC(C)(C)NC(=O)CSc1nnc(-c2ccccn2)n1-c1ccccc1	CYP2C19 inhib 53.3 (no result: EphB4 ephrin blk)
N#Cc1c(-c2ccco2)nc(SCc2ccc(F)cc2)[nH]c1=O	CYP2C9 inhib 63.1
CSc1nc(-c2ccccc2)[nH]c(=S)c1C(C)=O	CYP2C9 inhib 54.7
CC1CC2(NC(=O)NC2=O)C(C)CN1C (configuration not stated)	none (no result: CYP2C19 act, CYP2C19 inhib, CYP2C9 inhib, CYP2C9 activ)
COc1ccc(-c2nn(-c3ccccc3)cc2/C=N/NS(=O)(=O)c2ccccc2)cc1	CYP2C9 inhib 63
Cc1ccc(N(C(=O)CNC(=O)c2ccco2)C(C(=O)NCC2CCCO2)c2ccccc2)cc1 (configuration not stated)	CYP2C19 inhib 85 (no result: EphB4 ephrin blk)
O=C(Nc1nc2cc(Cl)ccc2s1)C1CCCN(S(=O)(=O)c2cccc3cccnc23)C1 (configuration not stated)	CYP2C9 activ 2.1
CCOC(=O)C1CCCN(C(=O)C2CCN(S(=O)(=O)N3CCC4(CC3)OCCO4)CC2)C1 (configuration not stated)	none
COCCOC(=O)C1=C(C)NC(=O)NC1c1c(OC)ncnc1OC (configuration not stated)	none (no result: EphB4 ephrin blk)
COc1cccc(N(CC(=O)N2CCN(C)CC2)S(=O)(=O)c2ccc(C)cc2)c1	none
O=S1(=O)C=C(Sc2nc3ccccc3s2)c2ccccc21	none (no result: EphB4 ephrin blk)
Cc1sc(NC(=O)c2ccccc2)c(C(=O)N2CCN(C)CC2)c1C	none
CCN(CC)S(=O)(=O)c1ccc(NS(=O)(=O)c2ccc(F)cc2)cc1	CYP2C9 inhib 86
COc1ccc(CNC(=O)C2CCCN(S(=O)(=O)c3cnc[nH]3)C2)cc1 (configuration not stated)	CYP2C19 inhib 77.6
CCOc1ccccc1C(=O)Nc1nccs1	none
CN1CCN(C(=O)C(Cc2ccccc2)NS(=O)(=O)c2ccc3c(c2)CCC(=O)N3)CC1 (configuration not stated)	none
COC(=O)c1sc2nc(-c3ccccc3)c3c(c2c1N)CCCC3	none
O=C(CSc1ncc(-c2ccccc2)n1C1CCCC1)N1CCc2ccccc21	CYP2C19 inhib 65, CYP2C9 inhib 51
CC1=CC(C)(C)N2C(=O)C3(C(C#N)=C(N)OC4=C3C(=O)CC(C)(C)C4)c3cc(C)cc1c32 (configuration not stated)	none
CCOc1ccc(C2C(=O)N(C3CCCCC3)CC(=O)N2CC2CCCO2)cc1OC (configuration not stated)	none
CC1CCCN(C(=O)c2ccncc2)C1 (configuration not stated)	CYP2C19 inhib 82.4
COC(=O)c1cc(C#N)c(Oc2ccccc2)nc1C	none (no result: CYP2C19 act, CYP2C19 inhib, CYP2C9 inhib, CYP2C9 activ)
COc1ccc(CCN(Cc2cc3cccc(C)c3[nH]c2=O)C(=O)NC2CCCCC2)cc1OC	CYP2C19 inhib 66, CYP2C9 inhib 75
CCCOC(=O)C1=C(C)NC2=C(C(=O)C(C(=O)OC)C(C)C2)C1c1ccc(N(CC)CC)cc1 (configuration not stated)	none (no result: CYP2C19 act, CYP2C19 inhib, CYP2C9 inhib, CYP2C9 activ)
O=C(c1ccccc1)N1CCN(c2ccc(NCc3ccc4c(c3)OCO4)cc2)CC1	CYP2C9 inhib 67.6
COC(=O)Cc1n[nH]c(=S)[nH]c1=O	none
CCc1c(C)c2ccc(OCC(=O)OC)cc2oc1=O	CYP2C19 inhib 58.8
CCCCNC(=O)C1c2ccccc2C(=O)N(c2ccc(OC)cc2)C1c1ccc(OC)cc1 (configuration not stated)	none
COC(=O)c1ccc(NC(=O)CSc2nccn2CCc2ccccc2)cc1	CYP2C19 inhib 76, CYP2C9 inhib 50
Cc1ccccc1C1NC(=O)Cc2ccccc21 (configuration not stated)	none
O=C(Nc1ccccc1)C1CCCN(S(=O)(=O)c2ccc(-n3cnnn3)cc2)C1 (configuration not stated)	none
CCCn1c(C(O)c2ccc(OC)cc2)nc2ccccc21 (configuration not stated)	none (no result: CYP2C19 act, CYP2C19 inhib, CYP2C9 inhib, CYP2C9 activ)
